Source: PubChem BioAssay AID624351 (Southern Research Specialized Biocontainment Screening …, 2012)
Where “and” joins values, the source holds several entries; their conditions need not be identical. Equal entries are not always repeated. Screen size: about 2,400 compounds; about 1,400 (58%) were called active.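 The calls were made as follows: active = inhibition of 30% or more at any tested dose; inconclusive = primary hits over the limit that were never retested; inactive = the rest.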 The set was probably picked from earlier hits. This is one part of the list.

Test: coupled detection enzyme interference, dose response, artefact control for MgcRacGAP inhibitor project, biochemical, coupled enzyme counter-screen (AID 624351);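 also: signal is the ADP detection kit reading of free GDP without any GAP enzyme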;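 as to inhibition: 0% = median positive control wells and 100% = median negative control wells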
Conditions: ADP Hunter coupled enzyme counter-screen, fluorescence, no MgcRacGAP; series mostly up to 80 µM

| SMILES | IC50 | inhibition |
| --- | --- | --- |
| Clc1ccc(OCC#CCN2CCCCCC2)cc1 | inactive |  |
| O=C(NC1CCCCC1)Oc1cc2oc(=O)sc2cc1Cl | inactive |  |
| COc1cccc(CN2CCN(Cc3cccc(F)c3)CC2)c1 | inactive |  |
| CN(C)c1ccc2c(c1)N=C(c1ccco1)OP2(=S)N1CCOCC1 (stereo unspecified) | inactive |  |
| Cc1cccc(OCC(=O)N2CCN(Cc3ccncc3)CC2)c1 | inactive |  |
| N/C(=N\N=C/c1ccc(-c2ccc(O)c(C(=O)O)c2)o1)N[N+](=O)[O-] | inactive |  |
| O=C1NC(=S)N(C2CC2)C(=O)/C1=C/c1ccc2c(c1)CCN2CCCCl | inactive |  |
| O=C1NC(=O)N(c2ccccc2)C(=O)/C1=C/c1coc2ccc(O)cc2c1=O | inactive |  |
| COc1cc(N2CCOCC2)ccc1/C=C1\C(=O)NC(=O)N(Cc2cccs2)C1=O | inactive |  |
| CCN(CCCl)c1cc(CN(C)C)cc(NC(=O)c2ccc(C(=O)Nc3cc(CN(C)C)cc(N(CC)CCCl)c3)cc2)c1 | inactive |  |
| Cc1cc(-c2cc(C)c(N)c(C)c2)cc(C)c1N | 11.2 µM (active) |  |
| CCN1CCN(c2ccc(N)c(C)c2)CC1 | 45.2 µM (active) |  |
| C=CCN1C(=O)/C(=C/c2ccc(Br)s2)C(=O)NC1=S | inactive |  |
| O=C1NC(=O)C(=Cc2coc3ccc(O)cc3c2=O)C(=O)N1 | inactive |  |
| CN(C)C1C(=O)C(C(N)=O)=C(O)C2(O)C(=O)C3=C(O)c4c(O)cccc4C(C)(O)C3C(O)C12 (stereo unspecified) | inactive |  |
| COc1ccccc1OCC#CCN1CCCC1 | inactive |  |
| O=C1NC(=O)C(=Cc2c(Cl)cccc2Cl)C(=O)N1 | inactive |  |
| COc1ccc(/C=C2/C(=O)NC(=O)N(c3ccc(C)c(C)c3)C2=O)cc1CN1C(=O)c2ccccc2C1=O | inactive |  |
| COc1ccc(/C=C2\C(=O)NC(=S)N(C)C2=O)cc1C | inactive |  |
| CC1=NCCc2c1[nH]c1cc(O)ccc21 | 10.2 µM (active) |  |
| CCc1ccc(N2C(=O)NC(=O)/C(=C\c3cc(C)n(-c4cc(C(=O)O)cc(C(=O)O)c4)c3C)C2=O)cc1 | inactive |  |

| SMILES | IC50 | inhibition |
| --- | --- | --- |
| CCN1CCN(CC(c2ccccc2)c2ccccc2)CC1 | inactive |  |
| CSc1ccc(CN2CCN(Cc3ccccc3Cl)CC2)cc1 | inactive |  |
| COc1cc(/C=C2/C(=O)NC(=O)N(c3ccccc3)C2=O)ccc1O | inactive |  |
| O=C(O)c1ccc(-n2c(O)c(/C=C3\C=Nc4ccccc43)c(=O)[nH]c2=O)cc1 | inactive |  |
| O=C1NC(=O)C(=Cc2ccco2)C(=O)N1 | inactive |  |
| CN1CCN(c2ccc(N)cc2)CC1 | 42.7 µM (active) |  |
| O=C1NC(=O)N(c2ccc3c(c2)OCO3)C(=O)/C1=C\c1ccc(-c2ccccc2C(=O)O)o1 | inactive |  |
| CC1CCCCN1Cc1cccnc1 (stereo unspecified) | inactive |  |
| O=C(O)c1ccccc1-c1ccc(C=C2C(=O)N(c3ccccc3)C(=S)N(c3ccccc3)C2=O)o1 | inactive |  |
| O=C1CN(O)C(c2ccccc2)=c2cc(Br)ccc2=N1 | inactive |  |
| O=C(O)CCn1cc(C=C2C(=O)NC(=S)NC2=O)c(-c2ccccc2)n1 | inactive |  |
| COc1cc(C=C2C(=O)NC(=O)NC2=O)ccc1OCc1ccc([N+](=O)[O-])cc1 | inactive |  |
| COc1cc(OC)c(OC)cc1/C=C1\C(=O)NC(=O)N(Cc2ccccc2)C1=O | inactive |  |
| COc1ccccc1-n1c(O)c(/C=C2\C=Nc3ccccc32)c(=O)[nH]c1=O | inactive |  |
| CN(C)c1ccc(/C=C/c2cc[n+](C)c3ccccc23)cc1 | 47.2 µM (active) and 59.7 µM (active) |  |
| CCN(CC)c1ccc(/C=C2/C(=O)NC(=O)N(Cc3ccco3)C2=O)cc1 | inactive |  |
| Cc1cccc(N2C(=O)/C(=C/c3ccc(CN(CCC#N)S(C)(=O)=O)o3)C(=O)NC2=S)c1 | inactive |  |
| Brc1cccc(CNCCc2ccc3c(c2)OCO3)c1 | inactive |  |
| Cc1ccc(OCC(=O)N2CCN(CC3CC4C=CC3C4)CC2)cc1 (stereo unspecified) | inactive |  |
| C1=Cc2ccccc2Nc2ccccc21 | 12.4 µM (active) |  |
| CSc1nc(N)c(N=Nc2ccc([As](=O)(O)O)cc2)c(=O)[nH]1 | inactive |  |

| SMILES | IC50 | inhibition |
| --- | --- | --- |
| CN1C2CCC1/C(=C/c1ccccn1)C(=O)/C2=C\c1ccccn1 | inactive |  |
| Cc1ccc(OCC(=O)N2CCN(Cc3ccc([N+](=O)[O-])cc3)CC2)cc1 | inactive |  |
| Cc1cc(-c2ccc(N)c(C)c2)ccc1N | 14.2 µM (active) |  |
| Cc1cc(/C=C2\C(=O)NC(=O)N(c3ccccc3F)C2=O)c(C)n1-c1cc(C(=O)O)cc(C(=O)O)c1 | inactive |  |
| COc1ccc(CN2CCN(Cc3ccccc3OC)CC2)cc1 | inactive |  |
| Nc1ccc(Sc2ccc(N)cc2)cc1 | 10.4 µM (active) |  |
| CN1CCN(c2ccc(N)c(N3CCN(C)CC3)c2)CC1 | 56 µM (active) |  |
| COc1cc2c(ccc3c4cc(OC)c(OC)cc4c[n+](C)c23)cc1O | inactive |  |
| Cc1ccc2c(C)c3ccc4ccccc4c3c[n+]2c1 | inactive |  |
| COc1ccc(-n2c(/C=C/c3ccc(O)c(OC)c3)nc3ccccc3c2=O)cc1 | 43.2 µM (active) |  |
| C=CCN1C(=O)NC(=O)/C(=C/C=C/c2ccccc2)C1=O | inactive |  |
| COc1cc(/C=C/c2nc3ccccc3c(=O)n2-c2ccccc2O)ccc1O | 38.1 µM (active) |  |
| Cc1cc(/C=C2\C(=O)NC(=O)N(c3ccc(Br)cc3)C2=O)c(C)n1-c1cc(C(=O)O)cc(C(=O)O)c1 | inactive |  |
| Cc1ccccc1N1C(=O)NC(=O)/C(=C\c2cnn(-c3ccccc3)c2)C1=O | inactive |  |
| NC(N)=N/N=C/c1ccc(N(c2ccccc2)c2ccccc2)cc1 | inactive |  |
| O=C1NC(=O)C(=Cc2cccs2)C(=O)N1 | inactive |  |
| CN(C)c1ccc(/C=C/C=C/c2sc3ccccc3[n+]2C)cc1 | 70.2 µM (active) |  |
| Cc1ccc(CN2CCN(Cc3ccccc3F)CC2)cc1 | inactive |  |
| c1ccc2c(c1)Nc1ccccc1S2 | 17.2 µM (active) |  |
| COc1ccc(Br)cc1CNCCc1cccc(Cl)c1 | inactive |  |
| COc1ccc(CCNCc2cccc(C(F)(F)F)c2)cc1OC | inactive |  |

| SMILES | IC50 | inhibition |
| --- | --- | --- |
| Fc1ccc(CNCCc2ccccc2)cc1 | inactive |  |
| O=C1NC(=O)C(=Cc2cc(Cl)ccc2OCc2ccc(C(=O)O)cc2)C(=O)N1 | inactive |  |
| CCc1c(C)nc(N)nc1N1N=C1SC(C(C)=O)C(C)=O | inactive |  |
| COc1cc(CNCCc2ccc3c(c2)OCO3)cc(OC)c1OC | inactive |  |
| COc1ccc(CNCCc2ccc(Cl)cc2)c(OC)c1OC | inactive |  |
| CN(C)c1ccc(/C=C2/C(=O)NC(=O)N(Cc3ccco3)C2=O)cc1 | inactive |  |
| O=C(COc1ccc2ccccc2c1)N1CCN(Cc2ccncc2)CC1 | inactive |  |
| c1ccc(CN2CCN(Cc3ccc4ccccc4c3)CC2)cc1 | inactive |  |
| O=[N+]([O-])c1ccc2c(c1)Cc1cc(O)ccc1-2 | 24.5 µM (active) |  |
| O=C(O)CCn1cc(C=C2C(=O)NC(=O)NC2=O)c(-c2ccc(Br)cc2)n1 | inactive |  |
| Cc1cc(/C=C2\C(=O)NC(=O)N(c3cccc(F)c3)C2=O)c(C)n1-c1cc(C(=O)O)cc(C(=O)O)c1 | inactive |  |
| O=P1(c2ccccc2)Nc2ccccc2N1c1ccccc1 (stereo unspecified) | 29.5 µM (active) |  |
| CN(C)[C@@H]1C(=O)C(C(N)=O)=C(O)[C@@]2(O)C(=O)C3=C(O)c4c(O)cccc4[C@@](C)(O)[C@H]3[C@H](O)[C@@H]12 |  | -9.39% [at 5 µM] (inactive) |
| COc1cc(-c2ccc(N)c(OC)c2)ccc1N | 8.45 µM (active) |  |
| COc1ccccc1N1CCN(Cc2cccc(Br)c2)CC1 | inactive |  |
| O=C(COc1ccccc1)N1CCN(CC2CC3C=CC2C3)CC1 (stereo unspecified) | inactive |  |
| Cn1cccc1/C=C1\C(=O)NC(=O)N(Cc2ccco2)C1=O | inactive |  |
| O=C(O)CCn1cc(C=C2C(=O)NC(=S)NC2=O)c(-c2cccc(Br)c2)n1 | inactive |  |
